In the library only some 1.2% were active in any assay of this set; here they are far more common.
RGS8-Gao = modulates binding of RGS8 to human Galphao | multiplexed bead flow cytometry; actives lie on both sides | response (percent of control binding), % at 10 µM | actives 0.34% (n = 220,000) | AID 1423; in the data active means response below about 60% or above about 140%; inactive means in between;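 further: Galphao activated as the GDP aluminium fluoride complex binding bead-coupled RGS8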
Target sequence (P09471 whole entry, looked up): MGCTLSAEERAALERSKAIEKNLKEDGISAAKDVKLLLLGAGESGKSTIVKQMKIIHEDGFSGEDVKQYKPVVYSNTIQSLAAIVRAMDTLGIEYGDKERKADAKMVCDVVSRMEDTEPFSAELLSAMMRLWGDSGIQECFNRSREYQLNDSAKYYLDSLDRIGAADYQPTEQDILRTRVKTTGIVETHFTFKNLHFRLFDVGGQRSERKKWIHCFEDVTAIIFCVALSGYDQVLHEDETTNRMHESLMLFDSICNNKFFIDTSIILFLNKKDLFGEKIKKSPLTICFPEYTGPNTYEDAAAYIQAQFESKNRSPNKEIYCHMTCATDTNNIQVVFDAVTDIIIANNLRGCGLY
RGS4-Gao reg = human RGS4-Galphao interaction regulation; P09471; Multiplexed bead flow cytometry, RGS4-Galphao binding; actives lie on both sides; binding response (% of control), % at 10 µM; actives 0.33% (n = 220,000); AID 1415; in the data active means binding response below about 49% or above about 150%; inactive means in between;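 further: fluorescent Galphao activated with aluminum fluoride binding bead-coupled RGS4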
RGS7-Gao reg = regulators of human RGS7-Galphao interaction | actives 0.35% (n = 220,000) | binding response (% of control), % at 10 µM | Multiplexed bead flow cytometry, RGS7-Galphao binding; actives lie on both sides; in the data active means binding response below about 49% or above about 150%; inconclusive means no clear call, values can overlap the other calls; inactive means in between;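 further: fluorescent Galphao held in activated GDP-AlF4 state binding bead-coupled RGS7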
Avidin bead fluor = avidin bead compound fluorescence profile. Avidin beads, compound fluorescence 488/530 nm, flow cytometry; active compounds read high. fluorescence (KMESF) at 10 µM. actives 0.38% (n = 220,000). AID 1775; in the data active means fluorescence above about 47
GSH fluor = compound fluoresces at 488/530 nm on GSH beads; GSH beads flow cytometry, compound fluorescence 488/530 nm; active compounds read high; fluorescence (KMESF) at 10 µM; actives 0.25% (n = 190,000); in the data active means fluorescence above about 89;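 further: glutathione beads carrying GST-tagged Bcl family fusion proteins plus one bare bead set; values are compound well signal with DMSO vehicle wells as background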
RGS16-Gao = regulators of human RGS16-Galphao interaction; bead-based flow cytometry RGS16-Galphao binding, fluorescence; actives lie on both sides; binding response (% of control), % at 10 µM; actives 0.38% (n = 220,000);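 further: Galphao activated by GDP with aluminum fluoride before binding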
RGS4-Gao HTS = modulates binding between human RGS4 and Galphao | shares compounds with RGS16-Gao | multiplexed bead flow cytometry, RGS–Galpha-o binding | RGS4–Galpha-o binding response, % at 10 µM | actives 99% (n = 1,600) | AID 1504;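 further: fluorescently labeled Galpha-o bound to GDP with aluminium fluoride binding biotinylated RGS beads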
Target sequence (P09471 whole entry, looked up): as above
Target sequence (P49798 whole entry, looked up): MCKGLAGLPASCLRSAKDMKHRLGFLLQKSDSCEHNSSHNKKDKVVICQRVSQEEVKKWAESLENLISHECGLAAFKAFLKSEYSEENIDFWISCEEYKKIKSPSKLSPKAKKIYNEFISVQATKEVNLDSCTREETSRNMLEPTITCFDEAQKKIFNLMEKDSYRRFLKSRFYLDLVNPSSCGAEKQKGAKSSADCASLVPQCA
Avidin counter = counter-screen: compounds disrupting biotin binding to avidin beads | inhibition, % at 10 µM | 1,700 tested, under 10 active | streptavidin beads, fluorescein-biotin binding, flow cytometry | shares compounds with RGS16-Gao | AID 1783;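 active means inhibition above 50%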;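 further: median green fluorescence of gated singlet beads compared with DMSO control wells; 0% = DMSO wells and 100% = complete loss of bead fluorescence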
RGS8-Gao confirm = RGS8-Galphao interaction regulation, single point confirmation. shares compounds with RGS16-Gao. bead-based flow cytometry RGS8-Galphao binding, fluorescence; actives lie on both sides. binding response (% of control), % at 10 µM. actives 3% (n = 1,700); in the data active means binding response below about 72% or above about 130%; inactive means in between;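 further: Galphao activated as GDP AlF4 complex before binding bead RGS8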
RGS7-Gao confirm = confirmation of regulators of human RGS7-Galphao interaction | shares compounds with RGS16-Gao | bead-based flow cytometry RGS7-Galphao binding; actives lie on both sides | response (percent of control binding), % at 10 µM | actives 7.8% (n = 1,700) | AID 1837; in the data active means response below about 75% or above about 130%; inactive means in between;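 further: fluorescent Galphao activated with GDP and aluminum fluoride binding bead-coupled RGS7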
RGS16-Gao conf = RGS16-Galphao interaction regulation, single point confirmation; shares compounds with RGS16-Gao; bead-based flow cytometry, RGS16-Galphao binding; actives lie on both sides; response (% of control binding), % at 10 µM; actives 4% (n = 1,700); AID 1838; in the data active means response below about 74% or above about 130%; inactive means in between;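 further: Galphao activated as the GDP aluminium fluoride complex binding bead-coupled RGS16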
RGS4-Gao single = confirmation of regulators of human RGS4-Galphao interaction; shares compounds with RGS16-Gao; RGS4-Galphao binding, multiplexed bead flow cytometry; actives lie on both sides; binding response (% of control), % at 10 µM; actives 4% (n = 1,700); in the data active means binding response below about 74% or above about 130%; inactive means in between
RGS19-Gao single = RGS19-Galphao interaction regulation, single point confirmation; shares compounds with RGS16-Gao; bead-based flow cytometry RGS19-Galphao binding; actives lie on both sides; response (percent of control binding), % at 10 µM; actives 5% (n = 1,700); AID 1841; in the data active means response below about 50% or above about 160%; inactive means in between;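 further: 100% = no compound control and 0% = blank background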
Active calls of the source: *; i = inactive; ? = inconclusive; . = no result given; [ ] = remark or other dose. Unless noted, how the calls were made is not given here.

SMILES	RGS8-Gao	RGS4-Gao reg	RGS7-Gao reg	Avidin bead fluor	GSH fluor	RGS16-Gao	RGS4-Gao HTS	Avidin counter	RGS8-Gao confirm	RGS7-Gao confirm	RGS16-Gao conf	RGS4-Gao single	RGS19-Gao single
CCOC(=O)N1CCC(NC(=O)c2ccc(N3CCC4(CC3)OCCO4)c([N+](=O)[O-])c2)CC1	99.2	99.9	100.8	14	16	99.2	.	.	.	.	.	.	.
COc1ccc(OCCC(=O)OCC(=O)NCCC2=CCCCC2)cc1	104.3	102.3	?	9	17	103.2	.	.	.	.	.	.	.
COc1ccccc1OCCCOc1ccc(C)cc1Br	106	102	102	3	16	114	.	.	.	.	.	.	.
CCN(CC(=O)Nc1ccc2c(c1)OCCO2)c1ccc(S(=O)(=O)N2CCOCC2)cn1	90.1	80.5	84.0	2	5	-82.9*	80.5*	1.0	102.2	103.2	99.2	101.7	112.3
Cc1nn(-c2ccccc2)c(C)c1/C=N\N1CCN(c2ccc(Cl)cc2)CC1	.	.	.	.	17	.	.	0.3	99.1	100.9	102.4	102.3	91.0
CN(CCOCCOc1ccc(Cl)cc1Br)Cc1ccccc1	101.3	99.8	107.4	7	20	100.1	.	.	.	.	.	.	.
CO/N=C/C(=N\Nc1ccc(C)cc1)C(=O)c1ccc(OC)cc1	104.9	100.6	105.0	10	14	107.3	.	.	.	.	.	.	.
Cc1cccc(-n2nc3c(c2NC(=O)c2ccco2)CS(=O)(=O)C3)c1C	103.1	100.4	99.4	10	16	103.8	.	.	.	.	.	.	.
N#CC1=C(N)N(c2ccccc2)C2=C(C(=O)CCC2)C1c1ccsc1 (stereo not drawn)	84.6	96.0	94.8	2	52	16.1*	96.0*	1.4	102.2	103.3	103.0	108.0	104.7
CCOC(=O)/C(=N\Nc1ccccc1)S(=O)(=O)c1ccccc1	.	.	.	.	40	.	.	1.1	102.1	98.7	100.1	97.8	101.4
O=C(O)CSc1nc2ccccc2o1	104.5	106.8	98.2	15	14	101.3	.	.	.	.	.	.	.
COC(=O)c1ccccc1NS(=O)(=O)c1ccc(NC(C)=O)cc1	133.8	128.1	151.4*[activator]	19	14	137.3	128.1*	1.7	99.9	104.1	100.7	101.5	92.0
COc1nc(-c2ccccc2)cc(-c2ccccc2)n1	98.2	132.6	206.8*[activator]	260*	26	107.2	132.6*	-0.2	104.5	107.3	105.4	103.9	112.0
COc1ccccc1NCCC(=O)OCC(=O)NCc1ccco1	102.6	96.2	90.0	5	9	107.2	.	.	.	.	.	.	.
CCOc1ccc(C(=O)N[C@H](C(=O)Nc2cccc(S(=O)(=O)N3CCCCC3)c2)C(C)C)cc1	80.3	89.7	88.3	4	7	4.6*	89.7*	0.7	102.6	99.7	97.5	101.6	93.0
COc1c(C)cc(C(=O)C2CCCN(C(=O)c3snnc3C)C2)cc1C (stereo not drawn)	100.1	97.9	90.8	6	16	97.9	.	.	.	.	.	.	.
C=CCN=C(NC#N)SCC(=O)NC(C)(C)C	61.1	-27.7*	45.5*	5	13	i	.	0.9	101.8	100.0	105.9	98.2	104.7
Cc1cc2cc(CCNC(=O)c3cccc([N+](=O)[O-])c3)c(=O)[nH]c2cc1C	61.2	35.3*	36.5*	0	10	37.4	.	0.5	100.2	100.1	99.7	99.0	104.2
Nc1nc(-c2ccc(Cl)cc2)cc(C(F)(F)F)n1	142.1*[activator]	126.2	117.7	7	8	280.1	126.2*	-2.5	102.5	150.7*[activator]	111.5	126.3*[activator]	127.9
COc1cccc(N2CCN(CC(=O)c3c(C)[nH]c4ccccc34)CC2)c1	14.6*	22.1*	17.4*	-1	34	14.7*	.	-1.3	100.9	99.9	102.6	99.2	108.0
CCN(CC)c1ccc(NC(=O)Nc2cccc(C(C)=O)c2)cc1	5.3*	-7.5*	-3.4*	-5	36	-17.1*	.	1.1	96.9	93.8	97.2	91.6	95.6
COc1ccc(S(=O)(=O)Nc2cc(Sc3ncn[nH]3)c(O)c3ccccc23)cc1	61.0	72.5	77.1	2	28	11.2*	72.5*	.	.	.	.	.	.
NS(=O)(=O)c1ccc(CNC(=O)/C=C/c2ccco2)cc1	94.5	97.9	?	8	.	97.0	.	-2.0	91.3	92.8	95.3	95.8	85.3
Cc1cccc(OC(=O)CCN2C(=O)C3C4C=CC(C5CC45)C3C2=O)c1C (stereo not drawn)	100.0	102.0	98.9	9	20	104.8	.	.	.	.	.	.	.
CC1CCCC(C)N1C(=O)CN1C(=O)C(C)(C)Oc2ccc(C(=O)NC3CCCCC3)cc21 (stereo not drawn)	.	108.4	91.3	4	54	2.8	.	-1.2	100.4	100.5	101.3	98.4	91.9
SMILES	RGS8-Gao	RGS4-Gao reg	RGS7-Gao reg	Avidin bead fluor	GSH fluor	RGS16-Gao	RGS4-Gao HTS	Avidin counter	RGS8-Gao confirm	RGS7-Gao confirm	RGS16-Gao conf	RGS4-Gao single	RGS19-Gao single
CNC(=O)c1c(NC(=O)c2cccc(N3C(=O)CCC3=O)c2)sc2c1CCC2	3.9*	-2.7*	?	-1	.	-3.7*	.	-1.4	97.6	101.0	101.4	103.3	99.9
CC(C)CC(NC(=O)C(NC(=O)C(Cc1ccc(OCc2ccccc2)cc1)NC(=O)OC(C)(C)C)C(C)C)C(N)=O (stereo not drawn)	116.4	104.1	107.8	10	13	182.9*[activator]	104.1*	-0.8	100.8	93.3	100.5	98.2	94.8
Cc1[nH]c2ccccc2c1/C=N/NC(=S)NC(C)C	102.0	124.7	175.6*[activator]	16	18	117.8	124.7*	2.2	107.7	258.8*[activator]	148.7*[activator]	184.4*[activator]	230.5*[activator]
CN(C)CCC(O)(c1ccccc1)c1ccccc1	114.9	104.8	107.2	13	13	141.2	.	.	.	.	.	.	.
CC(C)CC(NC(=O)C(CC(C)C)NC(=O)OC(C)(C)C)C(=O)O (stereo not drawn)	.	.	.	.	17	.	.	-0.4	98.1	100.3	95.3	98.1	87.4
Cc1ccc(C2=C(CC(=O)O)C(=O)CC2)cc1	76.0	91.9	91.4	6	7	22.2*	91.9*	0.4	103.0	103.9	100.6	101.3	147.5
